Experimental data reported in PubChem BioAssay (Tox21).
Records with an inconclusive call do not appear. The source made the active and inactive calls. Unless noted, the call rests on the fitted dose curve; in most records, active means well fitted curve in the direction sought with a large enough effect in the repeat runs; inconclusive means weak or mixed curves; inactive means no such curve, though single readings can be large; an effect the other way counts as inactive or inconclusive.

Assays:
[1] = qHTS assay to identify small molecule agonists of the vitamin D receptor (VDR) signaling pathway - cell viability counter screen (AID 743224); further: nearly all actives have a fitted effect of over 50% in size; further: potency means the concentration at half of the fitted maximal effect
Summary of the method: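 In parallel with the bla FRET readout, cytotoxicity toward VDR-bla cells after 16 h compound exposure was assessed by CellTiter-Glo, with luminescence recorded after a 30 min room-temperature incubation.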

[2] = qHTS assay to identify small molecule antagonists of the vitamin D receptor (VDR) signaling pathway - cell viability counter screen (AID 743225); further: nearly all actives have a fitted effect of over 50% in size; further: potency means the concentration at half of the fitted maximal effect
Summary of the method: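 Parallel cytotoxicity test: VDR-UAS-bla HEK 293T, 3 nM (final) 1-alpha,25-dihydroxyvitamin D3 with test compound, 16 h, 37C. Endpoint is CellTiter-Glo luminescence in the same wells.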

[3] = qHTS assay to identify small molecule agonists of the NFkB signaling pathway - cell viability counter screen (AID 1159515; calls by dose curve; further: nearly all actives have a fitted effect of over 55% in size; further: potency means the concentration at half of the fitted maximal effect)
Summary of the method: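 Plate 2,000 NFkB-bla ME-180 cells/well; incubate overnight. Add compounds, 5 hr at 37 C. Add FRET substrate, 1.5 hr RT. Add CellTiter-Glo, 30 min RT; read luminescence.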

[4] = qHTS assay to identify small molecule agonists of the endoplasmic reticulum stress response signaling pathway - cell viability counter screen (AID 1159517; calls by dose curve; further: nearly all actives have a fitted effect of over 50% in size; further: potency means the concentration at half of the fitted maximal effect)
Summary of the method: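 Cpd-treated ESRE-bla HeLa (5 hr, 37 C) → LiveBLAzer 2 hr RT → CellTiter-Glo 30 min RT → luminescence.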

[5] = qHTS assay to identify small molecule antagonists of the retinoid-related orphan receptor gamma (ROR-gamma) signaling pathway - cell viability counter screen (AID 1159520); further: nearly all actives have a fitted effect of over 50% in size; further: potency means the concentration at half of the fitted maximal effect
Summary of the method: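 Tet-on ROR gamma CHO cells (1,000/well) were plated 4 hr, given compounds in DMSO for 2 hr at 37 C, then induced with 1 uM final doxycycline for 16 hr. Viability was read as ATP by CellTiter-Glo luminescence after 30 min.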

[6] = target: Nuclear receptor ROR-gamma (Homo sapiens) (UniProt P51449); assay: qHTS assay to identify small molecule antagonists of the retinoid-related orphan receptor gamma (ROR-gamma) signaling pathway (AID 1159521; further: nearly all actives have a fitted effect of over 50% in size; further: potency means the concentration at half of the fitted maximal effect)
Summary of the method: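 Decreased RORE-driven luciferase luminescence indicates antagonism. Tet-on RORγ CHO cells received compound, then 1 uM final doxycycline 2 h later; signal read after 16 h incubation.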

[7] = qHTS assay to identify small molecule agonists of the AP-1 signaling pathway - cell viability counter screen (AID 1159525; calls by dose curve; further: nearly all actives have a fitted effect of over 55% in size; further: potency means the concentration at half of the fitted maximal effect)
Summary of the method: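 Each titration point was normalised to DMSO and tetra n-octyl ammonium bromide controls. The read was Cell Titer Glo luminescence after 30 min at RT, following 5 h compound exposure of ME-180 AP-1-bla cells at 37 °C.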

[8] = target: Retinoic acid receptor RXR-alpha (Homo sapiens) (UniProt P19793); assay: qHTS assay to identify small molecule agonists of the RXR signaling pathway (AID 1159527; calls by dose curve; further: nearly all actives have a fitted effect of over 35% in size; further: potency means the concentration at half of the fitted maximal effect)
Summary of the method: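 16 hr incubation of compound-treated RXR-alpha-UAS-bla HEK 293T cells (2% charcoal-stripped FBS, 37 C) preceded a 2 hr room-temperature LiveBLAzer FRET substrate step and blue/green fluorescence measurement.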

[9] = qHTS assay to identify small molecule antagonists of the retinoid acid receptor (RAR) signaling pathway - cell viability counter screen (AID 1159551); further: nearly all actives have a fitted effect of over 35% in size; further: potency means the concentration at half of the fitted maximal effect
Summary of the method: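 Viability of C3RL4 cells is quantified from ATP by luminescence after 6 h treatment at 37 C with compounds and 1 uM retinol.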

[10] = qHTS assay to identify small molecule antagonists of the retinoic acid receptor (RAR) signaling pathway (AID 1159552; further: nearly all actives have a fitted effect of over 50% in size; further: potency means the concentration at half of the fitted maximal effect)
Summary of the method: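 C3RL4 RARE-luc cells, overnight plating; retinol 1 uM final added right after compound; 6 hr 37 C; luciferase read at 30 min RT.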

[11] = qHTS assay to identify small molecule agonists of the RXR signaling pathway - cell viability counter screen (AID 1159529); further: nearly all actives have a fitted effect of over 50% in size; further: potency means the concentration at half of the fitted maximal effect
Summary of the method: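 In this parallel viability measure, GeneBLAzer RXR-alpha HEK 293T cells (2% charcoal-stripped FBS) were given a 5 hr preincubation, treated with compounds 16 hr at 37 C, and read by CellTiter-Glo luminescence.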

[12] = qHTS assay to identify small molecule agonists of the AP-1 signaling pathway (AID 1159526; calls by dose curve)
[13] = qHTS assay to identify small molecule antagonists of the estrogen related receptor (ERR) signaling pathway (AID 1224819; further: nearly all actives have a fitted effect of over 50% in size; further: potency means the concentration at half of the fitted maximal effect)
Summary of the method: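 ERR reporter cells were plated at 2,000 cells/well and left 6 h at 37 C/5% CO2 before pin-tool transfer of compounds in DMSO. After 18 h at 37 C, One-Glo was added and luminescence was read 30 min later at room temperature.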

[14] = qHTS assay to identify small molecule agonists of the estrogen related receptor (ERR) signaling pathway (AID 1224820)
Summary of the method: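 An ERR cell line provided by NTP was seeded at 2,000 cells per well and allowed to settle for 6 h before compounds in DMSO were added. After 18 h at 37 C, luciferase activity was measured by One-Glo luminescence.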

[15] = qHTS assay to identify small molecule agonists of the estrogen related receptor signaling pathway with the pleiotropic PPARgamma coactivator (PGC) (AID 1224823)
Summary of the method: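 Compounds dissolved in DMSO are added by pin tool to PGC/ERR cells that have settled for 6 h, and incubation continues 18 h at 37 C. Reporter output is measured as One-Glo luminescence.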

[16] = qHTS assay to identify small molecule agonists of the retinoic acid receptor (RAR) signaling pathway (AID 1159553); further: potency means the concentration at half of the fitted maximal effect
Summary of the method: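 Compounds dissolved in DMSO were pinned onto C3RL4 cells seeded the previous day, and plates were held 6 hr at 37 C. RARE-driven luciferase output was then read by luminescence.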

[17] = qHTS assay to identify small molecule antagonists of the estrogen related receptor (ERR) signaling pathway - cell viability counter screen (AID 1224818);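 further: series mostly up to about 46 µM; viability measured after 17.5 h of compound exposure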
Summary of the method: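 Cytotoxicity check run alongside the ERR antagonist screen: cells exposed to test compounds 17.5 h at 37 C, viability taken as CellTiter-Fluor fluorescence intensity.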

[18] = test system: estrogen-related receptor alpha (ERRalpha) with PGC-1alpha coactivator, human; assay: qHTS assay to identify small molecule antagonists of the estrogen related receptor signaling pathway with the pleiotropic PPARgamma coactivator (PGC) (AID 1224821; calls by dose curve)
Summary of the method: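 A PGC/ERR cell line supplied by NTP is seeded, allowed 6 h at 37 C, and treated with test compounds in DMSO for 18 h. Signal is then measured as luciferase luminescence using One-Glo.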

[19] = qHTS assay to identify small molecule antagonists of the estrogen related receptor signaling pathway with the pleiotropic PPARgamma coactivator (PGC) cell viability counter screen (AID 1224822;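 further: series mostly up to about 46 µM; viability read after 17.5 h compound exposure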)
Summary of the method: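 Viable cell signal (CellTiter-Fluor, 30 min, 37 C/5% CO2) was measured in PGC/ERR cells after a 17.5 h compound incubation.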

Measured: Potency

Sequence of Retinoic acid receptor RXR-alpha (Homo sapiens) (P19793 whole entry, looked up): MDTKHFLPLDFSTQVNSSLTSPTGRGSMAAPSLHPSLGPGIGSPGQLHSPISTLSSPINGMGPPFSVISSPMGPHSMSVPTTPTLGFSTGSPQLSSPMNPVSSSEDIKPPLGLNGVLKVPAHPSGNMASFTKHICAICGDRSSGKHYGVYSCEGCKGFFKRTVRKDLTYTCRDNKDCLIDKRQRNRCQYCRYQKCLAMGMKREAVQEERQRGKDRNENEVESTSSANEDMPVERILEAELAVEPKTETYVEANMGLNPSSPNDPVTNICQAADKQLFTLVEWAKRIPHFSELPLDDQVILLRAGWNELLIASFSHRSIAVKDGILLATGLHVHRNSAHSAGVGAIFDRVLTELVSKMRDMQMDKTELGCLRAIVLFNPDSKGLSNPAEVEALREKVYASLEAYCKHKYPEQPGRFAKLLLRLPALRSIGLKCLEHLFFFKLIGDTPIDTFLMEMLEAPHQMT

Cc1cc(O)c(Cl)c(C)c1Cl
active: [1] 43.6 µM | [2] 38.9 µM | [3] 54.9 µM | [4] 54.9 µM
inactive: [5] | [6] | [7] | [8] | [9] | [10]

CC(C)(C)CC(C)(C)c1ccc(O)c(Cc2ccc(Cl)cc2Cl)c1
active: [1] 23.7 µM | [2] 15.1 µM | [3] 16.9 µM | [4] 21.3 µM | [5] 23.7 µM | [6] 18.8 µM | [7] 15.1 µM | [11] 7.56 µM | [9] 26.6 µM | [10] 13.3 µM

O=C(OCC1CO1)C1CCCCC1C(=O)OCC1CO1 (centres undefined)
inactive: [1] | [2] | [3] | [4] | [5] | [6] | [12]

OCCN(CCO)c1nc(N2CCCCC2)c2nc(N(CCO)CCO)nc(N3CCCCC3)c2n1
active: [13] 11.9 µM
inactive: [3] | [4] | [5] | [6] | [11] | [9] | [14] | [15]

Cc1cc(O)c(C(C)(C)C)cc1C(C)(C)C
active: [1] 19.5 µM | [2] 21.9 µM | [3] 49 µM | [4] 24.5 µM | [5] 54.5 µM | [6] 54.5 µM | [7] 21.9 µM | [11] 21.9 µM

COCCCC/C(=N\OCCN)c1ccc(C(F)(F)F)cc1
active: [10] 23.7 µM
not listed: [8] | [9] | [11] | [12]
inactive: all other assays above

CC(C)(C)C(=O)OCOC(=O)C1N2C(=O)CC2S(=O)(=O)C1(C)C (centres undefined)
inactive: [1] | [2] | [3] | [4] | [5] | [6] | [11] | [9] | [10] | [16]

CCC1OCC(COc2ccc(Oc3ccccc3)cc2)O1 (centres undefined)
active: [1] 49 µM | [16] 3.44 µM
inactive: [2] | [3] | [4] | [5] | [6] | [7] | [9] | [10]

CCCCCCCCn1sc(Cl)c(Cl)c1=O
active: [1] 2.75 µM | [2] 6.92 µM | [3] 9.77 µM | [4] 3.47 µM | [5] 2.73 µM | [6] 4.86 µM | [7] 19.5 µM | [9] 13.7 µM | [10] 27.3 µM

O=C(Nc1cccc(C(F)(F)F)c1)c1cc(Br)cc(Br)c1O
inactive: [10] | [16]
active: [1] 2.19 µM | [2] 17.4 µM | [3] 54.9 µM | [4] 24.5 µM | [5] 10.9 µM | [6] 1.37 µM | [11] 21.9 µM

CC1=C(/C=C/C(C)=C/C=C/C(C)=C/C=O)C(C)(C)CCC1
active: [2] 13.7 µM | [3] 38.7 µM | [4] 38.7 µM | [5] 24.2 µM | [6] 30.5 µM | [8] 0.345 µM | [11] 19.4 µM | [16] 0.542 µM

O=C(N/N=C/c1ccccc1O)c1ccncc1
active: [6] 23.7 µM | [16] 29.8 µM
inactive: [3] | [4] | [5] | [7] | [9] | [10]

N=C1N=C(N)c2ccccc21
active: [4] 21.9 µM | [5] 43.3 µM | [6] 48.6 µM
inactive: [2] | [3] | [8]

Oc1cccc2cc3cccc(O)c3c(O)c12
inactive: [1] | [2] | [3] | [4] | [5] | [6] | [11]

Nc1ccc2c3c(cccc13)-c1ccccc1-2
inactive: [3] | [4] | [5] | [6] | [7] | [9]

CCc1cc(SCc2sc(-c3ccc(C(F)(F)F)cc3)nc2CN2CCN(c3ccc(OC)cc3)CC2)ccc1OCC(=O)O
active: [2] 7.76 µM | [3] 43.6 µM | [4] 54.9 µM | [5] 30.6 µM | [6] 13.7 µM | [7] 43.6 µM | [11] 3.89 µM | [10] 61.1 µM

CCCCCCCCCCCCCCCCCC[N+](C)(C)C
active: [2] 3.9 µM | [3] 55.1 µM | [4] 49.1 µM | [5] 54.6 µM | [6] 6.13 µM | [7] 49.1 µM | [11] 24.6 µM | [10] 54.6 µM

CC1=NC(C)OC1C (centres undefined)
inactive: [1] | [2] | [3] | [4] | [5] | [6] | [8] | [10] | [16]

CCCCCCCC/C=C/CCCCCCCC1=NCCN1CCO
active: [1] 34.7 µM | [2] 34.7 µM | [3] 49 µM | [4] 43.6 µM | [5] 68.6 µM | [6] 61.1 µM | [11] 49 µM | [9] 68.6 µM | [10] 61.1 µM

Oc1cc2ccccc2c2ccccc12
active: [1] 2.45 µM | [2] 4.36 µM | [3] 4.9 µM | [4] 11 µM | [5] 17.2 µM | [6] 12.2 µM | [7] 11 µM | [10] 13.7 µM
